In experiment [1] the target is T1, Serine/threonine-protein kinase 17A (Homo sapiens) (UniProt Q9UEE5).
T1 sequence (whole entry): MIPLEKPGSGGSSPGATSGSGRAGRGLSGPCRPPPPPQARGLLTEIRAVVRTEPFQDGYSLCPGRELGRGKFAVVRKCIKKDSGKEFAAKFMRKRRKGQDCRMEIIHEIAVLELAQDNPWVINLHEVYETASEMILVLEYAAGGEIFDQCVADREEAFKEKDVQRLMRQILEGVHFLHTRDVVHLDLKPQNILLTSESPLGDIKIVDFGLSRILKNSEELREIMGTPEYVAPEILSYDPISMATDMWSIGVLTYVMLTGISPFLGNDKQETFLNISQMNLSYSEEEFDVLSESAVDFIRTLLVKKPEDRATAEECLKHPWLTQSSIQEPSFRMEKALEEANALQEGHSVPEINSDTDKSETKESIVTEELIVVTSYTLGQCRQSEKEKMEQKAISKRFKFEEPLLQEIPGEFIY
Conditions: at 10 µM.

In experiment [2] the target is T2, Dual specificity tyrosine-phosphorylation-regulated kinase 2 (Homo sapiens) (UniProt Q92630).
T2 sequence (whole entry): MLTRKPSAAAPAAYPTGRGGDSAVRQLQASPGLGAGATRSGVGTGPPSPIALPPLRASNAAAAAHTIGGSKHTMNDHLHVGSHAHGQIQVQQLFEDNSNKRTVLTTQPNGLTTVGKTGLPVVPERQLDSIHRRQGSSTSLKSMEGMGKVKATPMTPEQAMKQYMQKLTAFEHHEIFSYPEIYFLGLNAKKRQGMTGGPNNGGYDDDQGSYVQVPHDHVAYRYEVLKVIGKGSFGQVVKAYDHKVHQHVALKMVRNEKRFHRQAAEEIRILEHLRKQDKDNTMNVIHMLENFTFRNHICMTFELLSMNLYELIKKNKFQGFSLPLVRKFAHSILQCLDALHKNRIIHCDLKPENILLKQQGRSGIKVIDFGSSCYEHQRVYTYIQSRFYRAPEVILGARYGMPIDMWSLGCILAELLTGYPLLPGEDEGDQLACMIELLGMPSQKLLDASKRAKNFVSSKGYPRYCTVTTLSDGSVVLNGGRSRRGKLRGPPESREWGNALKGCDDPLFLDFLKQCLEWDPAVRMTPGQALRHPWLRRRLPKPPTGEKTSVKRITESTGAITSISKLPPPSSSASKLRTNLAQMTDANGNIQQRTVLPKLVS
The following applies: at 1 µM.

The target of experiment [3] is T2, Dual specificity tyrosine-phosphorylation-regulated kinase 2 (Homo sapiens). Conditions: at 10 µM.
Experiment [4] deals with T3, Ephrin type-A receptor 1 (Homo sapiens) (UniProt P21709).
T3 sequence (whole entry): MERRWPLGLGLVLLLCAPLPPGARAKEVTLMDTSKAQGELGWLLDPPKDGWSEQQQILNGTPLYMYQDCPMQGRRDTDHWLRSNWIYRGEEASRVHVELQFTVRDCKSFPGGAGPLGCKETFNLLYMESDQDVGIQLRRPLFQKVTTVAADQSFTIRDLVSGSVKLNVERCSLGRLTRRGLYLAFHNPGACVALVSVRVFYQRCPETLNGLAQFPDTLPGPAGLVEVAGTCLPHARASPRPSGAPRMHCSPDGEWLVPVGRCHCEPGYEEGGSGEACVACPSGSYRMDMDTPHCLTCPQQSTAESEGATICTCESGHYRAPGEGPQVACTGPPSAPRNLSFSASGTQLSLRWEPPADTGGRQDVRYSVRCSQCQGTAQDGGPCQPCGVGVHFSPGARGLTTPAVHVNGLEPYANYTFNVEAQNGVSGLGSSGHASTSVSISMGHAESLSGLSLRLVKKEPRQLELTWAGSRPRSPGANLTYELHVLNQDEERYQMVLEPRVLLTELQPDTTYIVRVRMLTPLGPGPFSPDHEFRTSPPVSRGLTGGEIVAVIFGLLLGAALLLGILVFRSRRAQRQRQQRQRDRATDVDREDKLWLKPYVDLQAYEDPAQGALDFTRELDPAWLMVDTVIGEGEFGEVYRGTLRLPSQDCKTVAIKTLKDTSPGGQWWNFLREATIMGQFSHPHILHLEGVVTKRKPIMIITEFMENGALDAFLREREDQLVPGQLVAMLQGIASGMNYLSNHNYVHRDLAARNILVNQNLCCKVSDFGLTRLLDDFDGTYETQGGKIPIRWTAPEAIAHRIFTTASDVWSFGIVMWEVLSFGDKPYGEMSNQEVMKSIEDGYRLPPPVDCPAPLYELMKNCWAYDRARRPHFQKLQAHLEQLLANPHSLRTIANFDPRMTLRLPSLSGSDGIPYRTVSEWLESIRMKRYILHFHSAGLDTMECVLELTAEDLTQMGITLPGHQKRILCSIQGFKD
The following applies: at 1 µM.

The target of experiment [5] is T3, Ephrin type-A receptor 1 (Homo sapiens). The following applies: at 10 µM.
For experiment [6], the target named is Ephrin type-A receptor 2 (Homo sapiens) (UniProt P29317). Conditions: at 1 µM.
Chain of Ephrin type-A receptor 2 (Homo sapiens) (P29317 whole entry): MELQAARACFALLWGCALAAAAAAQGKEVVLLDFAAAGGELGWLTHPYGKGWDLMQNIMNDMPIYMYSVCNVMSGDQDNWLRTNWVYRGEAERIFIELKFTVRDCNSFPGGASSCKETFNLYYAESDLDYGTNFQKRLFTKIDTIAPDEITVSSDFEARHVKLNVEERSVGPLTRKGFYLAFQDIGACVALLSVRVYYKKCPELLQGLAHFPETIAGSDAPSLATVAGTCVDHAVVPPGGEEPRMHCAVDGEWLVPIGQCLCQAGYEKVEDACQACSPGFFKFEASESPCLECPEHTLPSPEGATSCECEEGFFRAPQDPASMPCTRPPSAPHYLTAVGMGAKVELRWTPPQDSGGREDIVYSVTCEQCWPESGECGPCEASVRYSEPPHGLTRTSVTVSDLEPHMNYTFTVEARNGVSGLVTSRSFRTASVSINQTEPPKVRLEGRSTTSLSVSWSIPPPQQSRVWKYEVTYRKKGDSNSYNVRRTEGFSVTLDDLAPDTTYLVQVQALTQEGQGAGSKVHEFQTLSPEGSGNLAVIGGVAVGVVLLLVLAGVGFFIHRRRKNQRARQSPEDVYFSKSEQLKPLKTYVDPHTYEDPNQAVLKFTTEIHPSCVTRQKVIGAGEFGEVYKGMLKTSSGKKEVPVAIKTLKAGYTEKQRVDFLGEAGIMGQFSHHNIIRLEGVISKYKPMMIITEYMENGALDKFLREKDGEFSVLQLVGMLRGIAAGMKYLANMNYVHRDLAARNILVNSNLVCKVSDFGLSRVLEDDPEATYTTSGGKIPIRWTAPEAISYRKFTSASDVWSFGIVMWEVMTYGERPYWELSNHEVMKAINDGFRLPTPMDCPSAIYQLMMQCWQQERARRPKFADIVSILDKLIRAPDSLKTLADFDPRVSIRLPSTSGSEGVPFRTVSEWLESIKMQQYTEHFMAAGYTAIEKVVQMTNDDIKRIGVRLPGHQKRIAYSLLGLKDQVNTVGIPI
Experiment [7] shares this target. Conditions: at 10 µM.
The target of experiment [8] is T4, Ephrin type-A receptor 3 (Homo sapiens) (UniProt P29320).
T4 sequence (whole entry): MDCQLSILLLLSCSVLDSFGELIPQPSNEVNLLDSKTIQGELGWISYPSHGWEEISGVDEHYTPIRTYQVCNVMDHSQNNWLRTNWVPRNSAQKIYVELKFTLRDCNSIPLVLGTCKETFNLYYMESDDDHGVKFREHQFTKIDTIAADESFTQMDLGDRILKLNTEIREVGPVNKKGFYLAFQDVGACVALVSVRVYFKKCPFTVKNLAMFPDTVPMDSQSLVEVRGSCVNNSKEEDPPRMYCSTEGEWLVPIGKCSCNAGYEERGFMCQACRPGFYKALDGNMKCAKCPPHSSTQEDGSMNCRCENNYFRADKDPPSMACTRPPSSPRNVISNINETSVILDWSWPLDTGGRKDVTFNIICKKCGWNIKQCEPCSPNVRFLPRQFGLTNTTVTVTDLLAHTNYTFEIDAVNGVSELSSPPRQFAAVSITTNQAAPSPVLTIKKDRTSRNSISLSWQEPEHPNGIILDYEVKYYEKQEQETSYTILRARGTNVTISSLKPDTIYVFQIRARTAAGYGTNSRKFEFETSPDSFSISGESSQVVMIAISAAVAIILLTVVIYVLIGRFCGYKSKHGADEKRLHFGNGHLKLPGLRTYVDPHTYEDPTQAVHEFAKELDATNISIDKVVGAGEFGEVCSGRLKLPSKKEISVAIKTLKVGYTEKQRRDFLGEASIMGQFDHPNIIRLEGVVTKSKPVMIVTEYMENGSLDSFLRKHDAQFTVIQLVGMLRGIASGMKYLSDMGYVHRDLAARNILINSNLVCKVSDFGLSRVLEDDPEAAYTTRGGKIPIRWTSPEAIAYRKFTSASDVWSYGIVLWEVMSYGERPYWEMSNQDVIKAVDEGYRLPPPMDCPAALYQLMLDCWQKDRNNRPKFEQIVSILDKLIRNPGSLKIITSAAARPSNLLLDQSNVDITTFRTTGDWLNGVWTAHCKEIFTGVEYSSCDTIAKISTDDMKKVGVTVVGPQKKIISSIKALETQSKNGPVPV
Conditions: at 1 µM.

Experiment [9] has as its target T4, Ephrin type-A receptor 3 (Homo sapiens). The following applies: at 10 µM.
In experiment [10] the target is Ephrin type-A receptor 4 (Homo sapiens) (UniProt P54764). The following applies: at 1 µM.
Chain of Ephrin type-A receptor 4 (Homo sapiens) (P54764 whole entry): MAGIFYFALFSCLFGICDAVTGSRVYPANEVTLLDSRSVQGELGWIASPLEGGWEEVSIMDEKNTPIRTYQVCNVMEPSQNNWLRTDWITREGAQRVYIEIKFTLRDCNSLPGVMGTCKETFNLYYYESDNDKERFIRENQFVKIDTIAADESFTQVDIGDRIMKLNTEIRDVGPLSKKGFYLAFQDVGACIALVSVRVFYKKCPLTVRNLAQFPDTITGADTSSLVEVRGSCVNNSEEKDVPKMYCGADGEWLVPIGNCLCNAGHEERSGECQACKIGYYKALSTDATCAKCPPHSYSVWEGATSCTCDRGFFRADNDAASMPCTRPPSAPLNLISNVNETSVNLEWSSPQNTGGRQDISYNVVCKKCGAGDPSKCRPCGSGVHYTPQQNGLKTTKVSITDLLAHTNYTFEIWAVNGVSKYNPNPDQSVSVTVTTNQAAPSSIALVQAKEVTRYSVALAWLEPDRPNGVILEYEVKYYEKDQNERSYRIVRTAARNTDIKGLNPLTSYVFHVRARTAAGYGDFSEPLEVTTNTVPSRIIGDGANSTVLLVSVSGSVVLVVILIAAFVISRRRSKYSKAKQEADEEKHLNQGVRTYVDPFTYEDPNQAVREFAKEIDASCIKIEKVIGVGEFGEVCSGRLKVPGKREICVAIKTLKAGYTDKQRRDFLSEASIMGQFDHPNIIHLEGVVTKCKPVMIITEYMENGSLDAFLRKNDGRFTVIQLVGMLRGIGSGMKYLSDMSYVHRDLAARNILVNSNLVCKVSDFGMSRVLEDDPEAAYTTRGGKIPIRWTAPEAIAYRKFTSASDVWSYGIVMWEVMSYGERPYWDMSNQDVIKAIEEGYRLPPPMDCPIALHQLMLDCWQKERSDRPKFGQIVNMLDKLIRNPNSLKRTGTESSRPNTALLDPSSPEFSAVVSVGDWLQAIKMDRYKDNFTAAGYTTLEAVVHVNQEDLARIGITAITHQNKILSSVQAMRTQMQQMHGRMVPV
Experiment [11] shares this target. The following applies: at 10 µM.
Experiment [12] addresses Ephrin type-A receptor 5 (Homo sapiens) (UniProt P54756). The following applies: at 1 µM.
Experiment [13] has the same target. Conditions: at 10 µM.
The target in experiment [14] is Ephrin type-A receptor 7 (Homo sapiens) (UniProt Q15375). Conditions: at 1 µM.
Chain of Ephrin type-A receptor 7 (Homo sapiens) (Q15375 28-998 limits assumed): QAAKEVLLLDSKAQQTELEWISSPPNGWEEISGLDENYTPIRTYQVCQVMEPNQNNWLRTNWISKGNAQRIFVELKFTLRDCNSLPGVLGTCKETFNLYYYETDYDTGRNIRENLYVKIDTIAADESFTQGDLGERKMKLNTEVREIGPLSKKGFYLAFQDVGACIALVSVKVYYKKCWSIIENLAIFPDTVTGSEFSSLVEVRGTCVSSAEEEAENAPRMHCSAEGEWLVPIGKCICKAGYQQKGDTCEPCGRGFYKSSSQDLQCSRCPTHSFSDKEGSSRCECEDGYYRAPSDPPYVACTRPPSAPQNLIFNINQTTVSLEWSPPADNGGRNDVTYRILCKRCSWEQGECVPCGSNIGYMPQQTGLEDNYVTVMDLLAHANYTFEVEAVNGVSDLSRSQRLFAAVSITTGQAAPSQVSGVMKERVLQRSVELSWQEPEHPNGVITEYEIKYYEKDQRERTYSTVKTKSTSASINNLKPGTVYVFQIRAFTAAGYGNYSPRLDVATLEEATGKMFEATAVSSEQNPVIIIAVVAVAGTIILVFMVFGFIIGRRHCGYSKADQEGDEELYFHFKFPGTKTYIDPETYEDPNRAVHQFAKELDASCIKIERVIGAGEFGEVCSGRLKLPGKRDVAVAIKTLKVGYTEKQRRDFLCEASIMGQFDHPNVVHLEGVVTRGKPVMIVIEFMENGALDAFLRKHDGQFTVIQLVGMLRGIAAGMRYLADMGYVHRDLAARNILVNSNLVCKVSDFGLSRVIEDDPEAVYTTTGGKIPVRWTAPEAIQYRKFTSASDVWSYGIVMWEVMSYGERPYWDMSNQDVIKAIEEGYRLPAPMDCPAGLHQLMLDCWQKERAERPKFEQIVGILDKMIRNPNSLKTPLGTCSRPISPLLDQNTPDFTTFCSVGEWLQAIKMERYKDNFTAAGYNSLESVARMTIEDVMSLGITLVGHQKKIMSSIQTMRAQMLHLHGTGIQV
The target is the same in experiment [15]. Conditions: at 10 µM.
In experiment [16] the target is T5, Ephrin type-A receptor 8 (Homo sapiens) (UniProt P29322).
T5 sequence (whole entry): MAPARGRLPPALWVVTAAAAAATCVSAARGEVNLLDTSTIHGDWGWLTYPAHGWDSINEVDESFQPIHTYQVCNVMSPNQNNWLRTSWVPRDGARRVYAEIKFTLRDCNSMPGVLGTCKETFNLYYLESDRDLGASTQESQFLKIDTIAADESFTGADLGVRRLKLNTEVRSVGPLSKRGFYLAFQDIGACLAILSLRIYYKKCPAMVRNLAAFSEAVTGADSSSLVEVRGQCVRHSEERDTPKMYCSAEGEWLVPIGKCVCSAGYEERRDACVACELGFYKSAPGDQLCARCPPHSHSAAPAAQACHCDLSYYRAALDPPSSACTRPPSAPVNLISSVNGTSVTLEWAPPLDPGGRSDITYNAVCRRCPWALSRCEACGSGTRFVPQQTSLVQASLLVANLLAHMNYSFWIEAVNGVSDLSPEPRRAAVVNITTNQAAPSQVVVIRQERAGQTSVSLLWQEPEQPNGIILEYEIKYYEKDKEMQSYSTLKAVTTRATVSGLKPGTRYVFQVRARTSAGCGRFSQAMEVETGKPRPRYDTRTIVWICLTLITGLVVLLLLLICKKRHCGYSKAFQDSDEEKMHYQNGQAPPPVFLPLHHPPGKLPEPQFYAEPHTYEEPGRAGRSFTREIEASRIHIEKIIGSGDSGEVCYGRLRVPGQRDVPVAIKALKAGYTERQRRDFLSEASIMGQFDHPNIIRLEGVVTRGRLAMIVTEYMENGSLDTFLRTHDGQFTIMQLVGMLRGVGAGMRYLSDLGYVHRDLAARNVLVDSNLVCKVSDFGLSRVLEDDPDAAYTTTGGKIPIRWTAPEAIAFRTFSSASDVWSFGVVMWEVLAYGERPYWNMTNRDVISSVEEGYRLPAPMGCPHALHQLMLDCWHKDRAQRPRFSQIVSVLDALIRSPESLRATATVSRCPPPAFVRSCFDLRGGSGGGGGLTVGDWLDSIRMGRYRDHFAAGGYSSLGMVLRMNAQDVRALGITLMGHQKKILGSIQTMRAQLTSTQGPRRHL
The following applies: at 1 µM.

Experiment [17] concerns the target T5, Ephrin type-A receptor 8 (Homo sapiens). The following applies: at 10 µM.
For experiment [18], the target named is T6, Ephrin type-B receptor 1 (Homo sapiens) (UniProt P54762).
T6 sequence (whole entry): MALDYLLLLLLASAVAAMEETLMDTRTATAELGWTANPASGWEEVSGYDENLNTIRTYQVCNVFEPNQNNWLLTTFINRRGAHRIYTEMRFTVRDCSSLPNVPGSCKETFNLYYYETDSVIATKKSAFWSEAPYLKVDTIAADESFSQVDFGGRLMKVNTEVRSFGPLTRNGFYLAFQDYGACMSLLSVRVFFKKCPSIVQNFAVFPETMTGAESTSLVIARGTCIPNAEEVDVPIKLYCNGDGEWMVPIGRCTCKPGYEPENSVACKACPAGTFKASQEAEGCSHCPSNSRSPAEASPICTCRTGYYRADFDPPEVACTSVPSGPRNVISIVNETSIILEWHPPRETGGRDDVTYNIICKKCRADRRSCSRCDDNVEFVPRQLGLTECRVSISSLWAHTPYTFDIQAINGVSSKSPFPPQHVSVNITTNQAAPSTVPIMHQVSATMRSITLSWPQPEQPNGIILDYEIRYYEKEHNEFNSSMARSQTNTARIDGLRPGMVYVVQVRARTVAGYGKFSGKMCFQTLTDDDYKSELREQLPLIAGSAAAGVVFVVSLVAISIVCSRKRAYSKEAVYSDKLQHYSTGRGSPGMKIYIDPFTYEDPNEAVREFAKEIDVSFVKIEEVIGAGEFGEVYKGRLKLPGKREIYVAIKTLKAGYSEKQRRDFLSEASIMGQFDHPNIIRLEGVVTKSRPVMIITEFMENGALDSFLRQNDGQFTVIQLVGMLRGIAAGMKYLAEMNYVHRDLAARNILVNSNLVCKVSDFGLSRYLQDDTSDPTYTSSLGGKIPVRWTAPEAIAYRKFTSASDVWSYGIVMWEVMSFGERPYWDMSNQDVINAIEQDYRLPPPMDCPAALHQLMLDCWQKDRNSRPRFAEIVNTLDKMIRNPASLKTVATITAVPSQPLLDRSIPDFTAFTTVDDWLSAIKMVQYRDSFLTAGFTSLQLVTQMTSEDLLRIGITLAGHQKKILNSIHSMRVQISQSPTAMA
The following applies: at 1 µM.

The target of experiment [19] is Epidermal growth factor receptor (Homo sapiens) (UniProt P00533). The following applies: at 1 µM.
For experiment [20] the target is unchanged. Conditions: at 10 µM.

Experimental findings from ChEMBL document CHEMBL2218924, “A broad activity screen in support of a chemogenomic map for kinase signalling research and drug discovery” (Biochem J, 2013) are described below.

Chain of Ephrin type-A receptor 5 (Homo sapiens) (P54756 whole entry): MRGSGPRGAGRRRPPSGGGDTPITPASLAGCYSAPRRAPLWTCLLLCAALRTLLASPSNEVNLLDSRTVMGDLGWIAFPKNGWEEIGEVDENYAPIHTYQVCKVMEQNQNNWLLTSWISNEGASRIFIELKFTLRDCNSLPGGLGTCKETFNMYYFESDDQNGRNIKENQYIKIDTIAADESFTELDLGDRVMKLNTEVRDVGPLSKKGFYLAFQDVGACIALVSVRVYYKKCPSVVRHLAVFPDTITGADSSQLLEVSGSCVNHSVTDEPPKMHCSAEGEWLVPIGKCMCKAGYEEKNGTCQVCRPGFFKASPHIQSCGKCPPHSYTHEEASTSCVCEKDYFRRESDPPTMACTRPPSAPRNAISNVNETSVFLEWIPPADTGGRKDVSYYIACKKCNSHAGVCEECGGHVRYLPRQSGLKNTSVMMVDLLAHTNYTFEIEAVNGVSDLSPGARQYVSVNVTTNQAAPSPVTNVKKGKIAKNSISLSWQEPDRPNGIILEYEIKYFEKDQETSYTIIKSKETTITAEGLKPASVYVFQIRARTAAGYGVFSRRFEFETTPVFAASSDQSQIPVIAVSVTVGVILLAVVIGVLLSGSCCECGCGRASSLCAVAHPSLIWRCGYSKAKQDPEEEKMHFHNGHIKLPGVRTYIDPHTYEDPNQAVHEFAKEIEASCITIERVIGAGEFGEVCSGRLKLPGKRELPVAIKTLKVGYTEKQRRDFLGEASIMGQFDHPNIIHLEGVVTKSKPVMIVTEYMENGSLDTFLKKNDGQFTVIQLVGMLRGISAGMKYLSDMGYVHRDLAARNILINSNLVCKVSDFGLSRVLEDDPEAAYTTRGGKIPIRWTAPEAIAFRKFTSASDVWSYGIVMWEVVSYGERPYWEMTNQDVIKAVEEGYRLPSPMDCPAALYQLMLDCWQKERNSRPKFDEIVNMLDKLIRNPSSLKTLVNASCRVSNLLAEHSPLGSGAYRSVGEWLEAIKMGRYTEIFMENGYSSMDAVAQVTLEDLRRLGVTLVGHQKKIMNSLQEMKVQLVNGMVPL

Turning to `COc1cc2ncnc(N3CCN(C(=O)Nc4ccc(Oc5ccccc5)cc4)CC3)c2cc1OC`, the residual activity (as a rule, the signal under treatment as a percentage of the control signal) in experiment [1] was 101%; in experiment [2] it was 92%; in experiment [3], 98%; in experiment [4], 85%; in experiment [5], 76%; in [6], 101%. The residual activity amounted to 109% in experiment [7]; 98% in experiment [8]; 112% in experiment [9]; 99% in experiment [10]; 101% in [11]; 117% in [12]. Moreover, the residual activity in experiment [13] is 124%; in experiment [14], 95%; in experiment [15], 93%; in experiment [16], 87%; in experiment [17] it was 99%; in experiment [18], 96%.

Consider `COc1ccc(CNc2nc(N(CCO)CCO)nc3c2ncn3C(C)C)cc1`, for which the residual activity in [1] was 85%; in experiment [2] it was 87%; in experiment [3], 67%; in experiment [19] it was 97%; in [20], 116%; in [4] it was 95%. Besides, the residual activity in experiment [5] was determined as 81%; in experiment [6], 95%; in experiment [7], 117%; in experiment [8], 82%; in experiment [9], 90%; in experiment [10], 110%. Moreover, the residual activity in [11] was determined as 110%; in [12], 126%; in experiment [13], 105%; in experiment [14] it was 92%; in experiment [15], 73%; in experiment [16] it was 99%. Further, the residual activity in experiment [17] was determined as 88%; in experiment [18], 105%.

Consider `O=C(Nc1cccc(Nc2cc(Nc3cccc(C(F)(F)F)c3)ncn2)c1)C1CC1`, for which the residual activity in experiment [1] was 50%; in experiment [2] it was 97%; in experiment [3] it was 99%; in [19], -2%; in [20], -3%; in [4] it was 82%. Further, the residual activity was determined as 90% in experiment [5]; 108% in experiment [6]; 98% in [7]; 115% in experiment [8]; 114% in experiment [9]; 113% in experiment [10]. The residual activity in experiment [11] is 103%; in [12], 98%; in experiment [13], 87%; in [14], 95%; in experiment [15], 86%; in experiment [16] it was 98%. The results for the residual activity in experiment [17] and in experiment [18] were 90% and 98%, respectively.
